Laboratory results published in PubChem BioAssay (NCI).
This is part of a sample that, as a whole, favours compounds with a hit. Of some 83,000 tested, about 20% had one in any assay.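 Interpretation: 100, growth as untreated; towards 0, rising growth inhibition; 0, no net growth; 0 to -100, cell death. Compounds scoring below 10 were considered active.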 Unmarked numbers belong to inactive results. The source made the active and inactive calls.

Each compound was assayed on HL-60(TB) leukemia (assay: NCI-60 one-dose screen, 48 h (100 = growth as untreated, 0 = no growth, -100 = all killed)). Conditions: 10 µM unless noted.
`COC(=O)c1c(C(=O)OC)c2c3ccccc3c3ccccc3n2c1C(=O)C(F)(F)F` gave a growth of 107%. In the case of `CC[C@]12C=CCN3CC[C@]4(C(=C(C(=O)OC)C1)Nc1cc(OC)c([C@@H]5[C@H]6O[C@H]6[C@@]6(CC)CC(C(=O)OC)=C7Nc8cc(O)ccc8[C@@]78CCN5[C@@H]68)cc14)[C@@H]32`, the growth is reported as -44.4% (active). In the case of `COc1ccc2oc3c4[nH]c5ccccc5c4c4c(c3c2c1)C(=O)N(C(=O)OC(C)(C)C)C4=O`, the growth is reported as -7.65% (active). For `OCCn1cc(-c2nc3ccc4[nH]ncc4c3c3c2CCCC3)cn1`, the growth was 45.2%. With `CCOC(=O)COc1c(OC)c(OC)cc2oc(-c3cccc(C(=O)Nc4ccc(Cl)cc4)c3)cc(=O)c12` the growth was 97.6%.
